Measured values from PubChem BioAssay (NCATS).
Results filed as inconclusive are left out. This is one part of the list. Activity calls are given as the source filed them. Unless noted, the call rests on the fitted dose curve; in most records, active means well fitted curve in the direction sought with a large enough effect; inconclusive means small, poorly fitted or top-dose-only effect, or another doubt; inactive means no such curve, though single readings can be large; an effect the other way counts as inactive or inconclusive.

Experiments:
[1] = target: Tumor susceptibility gene 101 protein (Homo sapiens) (UniProt Q99816); assay: qHTS Assay for Iinhibitors of HIV-1 Budding by Blocking the Interaction of PTAP/TSG101: Hit Validation (AID 651600); further: nearly all actives have a fitted effect of over 70% in size; further: potency means the concentration at half of the fitted maximal effect; on activity change, negative = inhibition: on the % scale 0 is the no-effect control and ±100 the full control effect
Summary of the method: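 Fluorescence polarization binding assay: Tsg101 binding domain (10 uM) mixed with compounds and FITC-labeled PTAP peptide (50 nM) in HEPES pH 7.5, 0.15 M NaCl, 0.01% Tween 20, EDTA, TCEP; 20 min at r.t.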

[2] = target: Rap guanine nucleotide exchange factor 3 (Homo sapiens) (UniProt O95398); assay: Confirmatory qHTS for antagonist of cAMP-regulated guanine nucleotide exchange factor 3 (EPAC1) (AID 1645880); settings: EPAC1 Rap1B-BODIPY-GDP exchange, fluorescence; activity, negative = inhibition: at 115 µM (top of the series);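 further: plate controls were DMSO only for no effect and full effect of the ATA control for full effect; nearly all actives have a fitted effect of over 55% in size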
Summary of the method: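 Nucleotide exchange uses 100 nM EPAC1, 250 nM RAP1B-BODIPY-GDP and 50 uM GDP, with compounds in a concentration-titration series. After 5 min at room temperature, fluorescence (480 nm ex/540 nm em) is read every 5 min for 30 min. Data are normalized to control ATA and DMSO.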

[3] = target: Rap guanine nucleotide exchange factor 3 (Homo sapiens) (UniProt O95398); assay: Confirmatory qHTS for agonist of cAMP-regulated guanine nucleotide exchange factor 3 (EPAC1) (AID 1645881); further: nearly all actives have a fitted effect of over 75% in size; further: potency means the concentration at half of the fitted maximal effect;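 on activation: EPAC1 catalysed release of BODIPY-GDP from Rap1B seen as fluorescence loss; 100% = effect of cAMP agonist control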
[4] = target: Rap guanine nucleotide exchange factor 4 (Homo sapiens) (UniProt Q8WZA2); assay: Confirmatory qHTS for agonist of cAMP-regulated guanine nucleotide exchange factor 4 (EPAC2) (AID 1645884);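 further: nucleotide exchange releases bodipy-GDP from Rap1 and this lowers its fluorescence; nearly all actives have a fitted effect of over 65% in size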; further: potency means the concentration at half of the fitted maximal effect; on activation: on the % scale 0 is the no-effect control and ±100 the full control effect
[5] = target: Rap guanine nucleotide exchange factor 4 (Homo sapiens) (UniProt Q8WZA2); assay: Confirmatory qHTS for antagonist of cAMP-regulated guanine nucleotide exchange factor 4 (EPAC2) (AID 1645885); further: nearly all actives have a fitted effect of over 25% in size; further: potency means the concentration at half of the fitted maximal effect
[6] = target: Rap guanine nucleotide exchange factor 3 (Homo sapiens) (UniProt O95398); assay: Counterscreen qHTS for antagonist of cAMP-regulated guanine nucleotide exchange factor 3 (EPAC1) (AID 1645888);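 further: fluorescence loss as bound BODIPY-GDP is released from Rap1B; % of control where 0% means no effect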
Summary of the method: (§1)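 Rap1B–BODIPY-GDP (250 nM) with 50 uM GDP; compounds pin-transferred to 9.74 nM–152 uM final (activator) or from 7.32 nM upwards (inhibitor). Fluorescence Ex/Em 480/540 nm read at 5 and 30 min, then after adding cAMP or buffer, at room temperature.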

[7] = target: Rap guanine nucleotide exchange factor 3 (Homo sapiens) (UniProt O95398); assay: Counterscreen qHTS for agonist of cAMP-regulated guanine nucleotide exchange factor 3 (EPAC1) (AID 1645889); further: nearly all actives have a fitted effect of over 40% in size; further: potency means the concentration at half of the fitted maximal effect; on activation: % of control where 0% means no effect
Summary of the method: as §1

[8] = target: ATPase family AAA domain-containing protein 5 (Homo sapiens) (UniProt Q96QE3); assay: HTS assay for small molecules that inhibit ELG1-dependent DNA repair in human embryonic kidney (HEK293T) cells expressing luciferase-tagged ELG1: Hit Confirmation (AID 624248); settings: HEK293T ELG1-luciferase levels, luminescence; cells co-treated with 5-fluorouridine; further: potency means the concentration at half of the fitted maximal effect; nearly all actives have a fitted effect of over 55% in size
Summary of the method: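 HEK293T cells expressing luciferase-tagged ELG1 treated with 5-fluorouridine plus compound for 16 h at 37 C; luciferase activity then measured with ONE-Glo after 30 min at room temperature.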

[9] = target: ATPase family AAA domain-containing protein 5 (Homo sapiens) (UniProt Q96QE3); assay: qHTS screen for small molecules that inhibit ELG1-dependent DNA repair in human embryonic kidney (HEK293T) cells expressing luciferase-tagged ELG1: Hit Confirmation using MMS Stimulated ELG1 (AID 624249); further: potency means the concentration at half of the fitted maximal effect; nearly all actives have a fitted effect of over 60% in size
Summary of the method: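 HEK293T cells carrying ELG1-luciferase, compounds added about 5 h after plating together with MMS at 10 µM final. Luciferase activity read 16 h after compound addition; suppression of signal scored.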

[10] = qHTS screen for small molecules that inhibit ELG1-dependent DNA repair: Hit Confirmation with MMS Viability (AID 624251); further: on the % scale 0 is the no-effect control and ±100 the full control effect; nearly all actives have a fitted effect of over 60% in size
Summary of the method: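 ELG1-luc HEK293T cells, 2,000/well, given compounds about 5 h after plating together with MMS at 10 µM final; viability measured by CellTiter-Glo after 16 h.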

[11] = qHTS for Inhibitors of Plasmodium falciparum (DD2) proliferation (AID 504314);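 further: parasite DNA measured by SYBR Green fluorescence after red cell lysis; plate controls were DMSO vehicle for no effect and artemisinin wells for full effect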
Summary of the method: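 Fluorescence read-out (ex 485/em 535 nm) of SYBR Green-stained parasite DNA quantifies intraerythrocytic growth. Cultures at 0.3% parasitemia and 2.5% hematocrit were treated for 72 h; data normalized to DMSO and 0.29 uM artemisinin wells.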

[12] = qHTS for Inhibitors of Plasmodium falciparum (GB4) proliferation (AID 504315);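 further: 0% = DMSO vehicle and -100% = 0.29 µM artemisinin control; nearly all actives have a fitted effect of over 50% in size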
Summary of the method: (§2)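 Erythrocytes infected with P. falciparum line (0.3% parasitemia, 2.5% hematocrit final) incubated with compounds 72 h at 37 °C, 5% CO2; SYBR Green lysis buffer added, fluorescence read next day. Normalized to 0.29 uM artemisinin and DMSO.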

[13] = qHTS for Inhibitors of Plasmodium falciparum (7G8) proliferation (AID 504316);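 further: 0% = DMSO vehicle and -100% = 0.29 µM artemisinin full kill; nearly all actives have a fitted effect of over 65% in size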
Summary of the method: as §2

[14] = qHTS for Inhibitors of Plasmodium falciparum (HB3) proliferation (AID 504318);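 further: 0% = DMSO vehicle and -100% = artemisinin control; nearly all actives have a fitted effect of over 60% in size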
Summary of the method: as §2

[15] = qHTS for Inhibitors of Plasmodium falciparum (CP250) proliferation (AID 504320);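 further: plate controls were DMSO vehicle for no effect and 0.29 µM artemisinin control for full effect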
Summary of the method: as §2

[16] = AP1 Signaling Pathway (AID 357; active means well fitted curve in either direction with a large enough effect, not every such curve was filed as active;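 further: ME-180 reporter cells stimulated with EGF at its EC50 level; on the % scale 0 is the no-effect control and ±100 the full control effect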); settings: ME-180 AP-1-bla reporter, EGF-induced, beta-lactamase ratio, 5 h; at 7.69 µM (top of the series) unless noted
Summary of the method: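 First, ME-180 AP-1-bla cells were cultured overnight at 37 °C in low-serum Opti-MEM. Next, titrated compounds with EC50 EGF were incubated 5 hours. Finally, CCF4 was added for 2.5 hours and the 460/530 nm ratio recorded.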

[17] = Stat Signaling Pathway (AID 446; active means well fitted curve in either direction with a large enough effect, not every such curve was filed as active;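 further: ME-180 cervical cancer cells given 40 pM IL-6 alongside compound; SIE-controlled beta-lactamase reporter measured as 460/530 nm FRET emission ratio; on the % scale 0 is the no-effect control and ±100 the full control effect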)
Summary of the method: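 IL-6/STAT signaling read in ME-180 cells via an SIE beta-lactamase reporter. Stimulus was 40 pM IL-6 (its AC50) for 5 hrs, so both activation and inhibition register.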

[18] = target: Glucocorticoid receptor (Homo sapiens) (UniProt P04150); assay: GR-GFP Redistribution (AID 450;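 active means compounds whose dose series gives a full or clear partial fitted curve of increased nuclear translocation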; further: potency means the concentration at half of the fitted maximal effect); settings: U2OS GR-GFP nuclear translocation, laser cytometry, 2 h
[19] = qHTS Assay for Identification of Small Molecule Agonists for Hypoxia Response Element Signaling Pathway (AID 914; active means well fitted activation curve with a large enough effect in the signal ratio, with a control signal flat, not every such curve was filed as active; the % refers to the signal ratio; further: potency means the concentration at half of the fitted maximal effect); settings: ME-180 (cervical carcinoma) HRE-bla reporter, beta-lactamase ratio, CoCl2, 17 h; activation: stronger effect = higher value
Summary of the method: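 qHTS titration; ME-180 HRE-bla cells; EC50 CoCl2 co-treatment, 17 h at 37 degrees Celsius; CCF4 dye, ex 405nm, em 460nm and 530nm; %Activity from ratio; AC50.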

Rap guanine nucleotide exchange factor 3 (Homo sapiens), sequence (O95398 whole entry, looked up): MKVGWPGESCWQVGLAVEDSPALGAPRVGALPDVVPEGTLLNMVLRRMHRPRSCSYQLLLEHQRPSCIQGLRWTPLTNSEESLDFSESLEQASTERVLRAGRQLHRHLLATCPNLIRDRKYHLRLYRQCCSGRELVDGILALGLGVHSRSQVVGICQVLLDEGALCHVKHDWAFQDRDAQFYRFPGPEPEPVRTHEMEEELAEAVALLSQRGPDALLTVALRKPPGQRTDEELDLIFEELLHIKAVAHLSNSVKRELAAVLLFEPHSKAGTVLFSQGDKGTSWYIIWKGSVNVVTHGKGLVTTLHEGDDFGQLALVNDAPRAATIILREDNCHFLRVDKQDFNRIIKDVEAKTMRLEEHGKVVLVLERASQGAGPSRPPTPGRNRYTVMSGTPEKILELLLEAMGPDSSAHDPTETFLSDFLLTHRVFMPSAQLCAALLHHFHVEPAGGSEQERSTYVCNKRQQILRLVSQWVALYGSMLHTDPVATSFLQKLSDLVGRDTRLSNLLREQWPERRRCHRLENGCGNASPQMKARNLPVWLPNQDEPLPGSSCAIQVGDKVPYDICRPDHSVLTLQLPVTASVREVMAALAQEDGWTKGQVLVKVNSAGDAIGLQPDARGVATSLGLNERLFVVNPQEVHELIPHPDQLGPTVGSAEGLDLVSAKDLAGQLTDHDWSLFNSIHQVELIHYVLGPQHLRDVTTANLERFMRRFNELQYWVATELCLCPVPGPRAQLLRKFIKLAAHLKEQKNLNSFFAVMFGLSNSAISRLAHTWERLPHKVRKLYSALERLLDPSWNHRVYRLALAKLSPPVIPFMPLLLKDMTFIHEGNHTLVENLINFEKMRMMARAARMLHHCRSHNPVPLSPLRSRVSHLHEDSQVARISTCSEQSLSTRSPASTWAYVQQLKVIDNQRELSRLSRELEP
Rap guanine nucleotide exchange factor 4 (Homo sapiens), sequence (Q8WZA2 whole entry, looked up): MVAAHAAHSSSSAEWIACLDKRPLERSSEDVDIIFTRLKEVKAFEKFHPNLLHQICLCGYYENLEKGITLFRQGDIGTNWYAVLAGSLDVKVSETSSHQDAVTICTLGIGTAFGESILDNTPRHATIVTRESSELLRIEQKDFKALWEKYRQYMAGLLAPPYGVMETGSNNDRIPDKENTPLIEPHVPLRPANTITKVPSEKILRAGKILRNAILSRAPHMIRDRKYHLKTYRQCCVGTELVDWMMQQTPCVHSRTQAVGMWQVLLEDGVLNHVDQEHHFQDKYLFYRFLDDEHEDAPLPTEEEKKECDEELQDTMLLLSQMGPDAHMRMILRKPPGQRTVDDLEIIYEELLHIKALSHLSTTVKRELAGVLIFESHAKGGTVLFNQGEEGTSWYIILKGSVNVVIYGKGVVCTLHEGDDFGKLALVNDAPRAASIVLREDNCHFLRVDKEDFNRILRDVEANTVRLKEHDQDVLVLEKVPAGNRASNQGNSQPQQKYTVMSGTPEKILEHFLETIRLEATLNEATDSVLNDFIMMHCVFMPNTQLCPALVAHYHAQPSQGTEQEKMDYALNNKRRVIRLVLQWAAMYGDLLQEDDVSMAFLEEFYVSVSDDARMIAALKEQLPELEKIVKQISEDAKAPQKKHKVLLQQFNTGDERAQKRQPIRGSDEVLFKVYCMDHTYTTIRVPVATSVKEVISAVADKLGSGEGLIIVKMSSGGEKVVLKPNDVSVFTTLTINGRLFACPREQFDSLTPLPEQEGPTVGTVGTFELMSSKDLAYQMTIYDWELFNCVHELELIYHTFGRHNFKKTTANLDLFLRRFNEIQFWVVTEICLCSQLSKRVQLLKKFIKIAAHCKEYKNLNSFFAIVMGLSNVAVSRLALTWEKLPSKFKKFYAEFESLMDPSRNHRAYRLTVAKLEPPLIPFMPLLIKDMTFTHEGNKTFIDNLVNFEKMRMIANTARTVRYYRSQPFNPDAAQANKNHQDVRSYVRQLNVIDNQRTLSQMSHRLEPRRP
Tumor susceptibility gene 101 protein (Homo sapiens), sequence (Q99816 whole entry, looked up, the tested form may be a part): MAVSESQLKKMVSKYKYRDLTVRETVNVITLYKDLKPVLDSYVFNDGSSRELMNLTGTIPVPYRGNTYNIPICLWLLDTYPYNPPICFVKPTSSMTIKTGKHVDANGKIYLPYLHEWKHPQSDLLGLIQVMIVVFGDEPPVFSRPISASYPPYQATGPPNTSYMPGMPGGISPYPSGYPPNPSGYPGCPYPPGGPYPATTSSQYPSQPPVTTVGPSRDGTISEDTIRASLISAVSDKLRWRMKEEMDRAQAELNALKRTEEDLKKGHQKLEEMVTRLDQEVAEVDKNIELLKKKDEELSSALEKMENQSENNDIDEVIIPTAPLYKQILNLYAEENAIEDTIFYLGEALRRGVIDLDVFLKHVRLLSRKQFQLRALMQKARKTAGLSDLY
ATPase family AAA domain-containing protein 5 (Homo sapiens), sequence (Q96QE3 whole entry, looked up, the tested form may be a part): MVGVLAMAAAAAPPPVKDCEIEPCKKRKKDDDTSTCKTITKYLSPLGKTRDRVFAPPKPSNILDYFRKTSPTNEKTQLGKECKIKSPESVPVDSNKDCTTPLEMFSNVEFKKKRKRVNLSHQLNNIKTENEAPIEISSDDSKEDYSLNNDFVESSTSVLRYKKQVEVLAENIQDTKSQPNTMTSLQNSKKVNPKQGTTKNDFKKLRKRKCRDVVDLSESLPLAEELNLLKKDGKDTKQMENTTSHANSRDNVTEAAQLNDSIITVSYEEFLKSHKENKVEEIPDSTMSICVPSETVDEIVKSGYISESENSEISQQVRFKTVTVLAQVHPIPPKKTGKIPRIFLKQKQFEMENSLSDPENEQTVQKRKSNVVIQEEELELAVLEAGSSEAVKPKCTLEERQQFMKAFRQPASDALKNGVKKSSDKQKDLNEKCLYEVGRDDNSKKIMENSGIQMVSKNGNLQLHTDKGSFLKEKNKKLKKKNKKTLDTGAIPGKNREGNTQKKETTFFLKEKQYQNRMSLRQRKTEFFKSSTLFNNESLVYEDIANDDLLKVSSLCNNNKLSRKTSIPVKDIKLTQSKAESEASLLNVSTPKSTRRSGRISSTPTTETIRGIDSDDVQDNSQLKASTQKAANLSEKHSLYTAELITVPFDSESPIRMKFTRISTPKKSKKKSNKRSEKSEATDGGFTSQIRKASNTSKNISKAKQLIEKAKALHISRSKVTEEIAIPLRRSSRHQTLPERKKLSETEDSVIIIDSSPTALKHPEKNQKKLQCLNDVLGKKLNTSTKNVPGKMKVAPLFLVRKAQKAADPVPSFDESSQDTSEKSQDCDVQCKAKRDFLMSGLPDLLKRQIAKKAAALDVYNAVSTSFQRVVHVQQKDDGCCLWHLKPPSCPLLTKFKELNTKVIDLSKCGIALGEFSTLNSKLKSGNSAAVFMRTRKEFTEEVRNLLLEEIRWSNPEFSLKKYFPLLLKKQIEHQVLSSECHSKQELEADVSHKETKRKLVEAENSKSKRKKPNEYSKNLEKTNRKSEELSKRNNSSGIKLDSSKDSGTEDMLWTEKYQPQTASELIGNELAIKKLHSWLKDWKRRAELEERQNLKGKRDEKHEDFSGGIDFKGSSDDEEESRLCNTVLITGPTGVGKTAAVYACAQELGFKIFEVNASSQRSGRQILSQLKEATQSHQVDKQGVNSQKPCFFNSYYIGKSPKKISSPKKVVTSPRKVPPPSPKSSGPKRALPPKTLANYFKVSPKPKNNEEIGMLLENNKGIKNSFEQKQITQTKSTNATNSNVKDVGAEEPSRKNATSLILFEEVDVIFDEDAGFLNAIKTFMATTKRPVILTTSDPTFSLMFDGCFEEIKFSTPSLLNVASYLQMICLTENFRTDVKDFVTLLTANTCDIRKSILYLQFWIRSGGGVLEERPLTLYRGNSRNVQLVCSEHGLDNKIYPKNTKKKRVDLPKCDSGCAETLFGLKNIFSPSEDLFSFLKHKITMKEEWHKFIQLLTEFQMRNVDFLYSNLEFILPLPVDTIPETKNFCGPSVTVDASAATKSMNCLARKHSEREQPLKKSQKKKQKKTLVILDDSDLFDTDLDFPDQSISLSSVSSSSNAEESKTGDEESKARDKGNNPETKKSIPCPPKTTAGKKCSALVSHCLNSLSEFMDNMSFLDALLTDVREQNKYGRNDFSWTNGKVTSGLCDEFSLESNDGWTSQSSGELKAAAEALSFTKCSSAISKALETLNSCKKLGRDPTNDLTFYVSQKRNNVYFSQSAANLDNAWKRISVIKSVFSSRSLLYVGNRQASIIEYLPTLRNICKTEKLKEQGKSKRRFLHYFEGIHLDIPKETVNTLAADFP
Glucocorticoid receptor (Homo sapiens), sequence (P04150 whole entry, looked up): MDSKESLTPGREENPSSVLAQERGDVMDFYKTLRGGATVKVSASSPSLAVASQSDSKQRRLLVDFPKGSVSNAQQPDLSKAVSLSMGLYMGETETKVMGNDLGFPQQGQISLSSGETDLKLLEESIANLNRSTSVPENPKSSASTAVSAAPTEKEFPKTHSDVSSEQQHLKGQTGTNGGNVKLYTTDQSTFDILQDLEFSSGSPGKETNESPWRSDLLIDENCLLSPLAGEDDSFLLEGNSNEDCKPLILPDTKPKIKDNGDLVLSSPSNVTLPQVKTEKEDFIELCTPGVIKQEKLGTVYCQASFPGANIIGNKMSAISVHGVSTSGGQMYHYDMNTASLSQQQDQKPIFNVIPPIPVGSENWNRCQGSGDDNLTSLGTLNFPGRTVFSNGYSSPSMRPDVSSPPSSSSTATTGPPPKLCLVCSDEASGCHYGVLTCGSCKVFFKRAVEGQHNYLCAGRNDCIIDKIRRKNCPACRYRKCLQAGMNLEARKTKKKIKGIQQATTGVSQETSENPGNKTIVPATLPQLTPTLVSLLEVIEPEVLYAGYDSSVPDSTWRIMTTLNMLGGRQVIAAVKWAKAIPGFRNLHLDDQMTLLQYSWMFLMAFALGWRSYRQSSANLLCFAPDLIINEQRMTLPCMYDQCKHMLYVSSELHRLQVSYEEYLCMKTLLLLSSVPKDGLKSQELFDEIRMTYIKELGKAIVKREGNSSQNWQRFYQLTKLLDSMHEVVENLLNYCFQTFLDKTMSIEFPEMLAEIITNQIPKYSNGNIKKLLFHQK

O=C(OCCN1C(=O)c2cccc3c(N4CCOCC4)ccc(c23)C1=O)c1cccc(Cl)c1
active: Potency [3] 89.1 µM | Potency [4] 100 µM | Potency [5] 75.7 µM | Potency [7] 3.16 µM
inactive: Potency [1] | Potency [2] | Potency [6]

COc1ccc(-c2cc(C(=O)N(C)CC(=O)Nc3ccccc3Cl)c3ccccc3n2)cc1OC
active: Potency [8] 4.99 µM | Potency [9] 12.5 µM
inactive: outcome [10] | Potency [2] | Potency [3] | activation [4] 3.75% [at 17.1 µM, percent relative to cAMP agonist control] | Potency [5] | activity change, negative = inhibition [6] -9.19% [at 30.8 µM]

COc1ccc2nc3ccccc3[n+]([O-])c2c1
active: Potency [1] 18.3 µM | Potency [3] 79.4 µM
inactive: Potency [2] | activation [4] 14% [at 17.1 µM, percent relative to cAMP agonist control] | Potency [5] | activity change, negative = inhibition [6] 32.7% [at 30.8 µM]

CCN1C(=O)N(S(=O)(=O)C(F)(F)F)[C@@H](c2ccccc2)C(C(=O)OC)=C1C
inactive: outcome [11] | outcome [12] | outcome [13] | outcome [14] | outcome [15] | Potency [2] | Potency [3] | Potency [4] | Potency [5] | Potency [6] | Potency [7]

c1ccc(-c2cn3nc(-c4ccccc4)c(-c4ccccc4)nc3n2)cc1
inactive: Potency [1] | Potency [2] | Potency [3] | activation [4] 8.73% [at 17.1 µM, percent relative to cAMP agonist control] | Potency [5] | activity change, negative = inhibition [6] 14.3% [at 30.8 µM] | activation [7] 16.7% [at 30.8 µM]

CSC1=NSC2=NC(=O)/C(=C\c3coc4ccccc4c3=O)C(=N)N12
inactive: Potency [2] | Potency [6]
active: Potency [1] 5.17 µM | Potency [3] 89.1 µM | Potency [4] 100 µM | Potency [5] 16.9 µM | Potency [7] 44.7 µM

CCCCCCc1cc2cc(C(=O)NC)c(=N)oc2cc1O
inactive: activity change, negative = inhibition [16] -13% [at 17.2 µM] | outcome [17] | Potency [18] > 20.6 µM | Potency [2] | Potency [5] | Potency [6]
active: Potency [19] 3.98 µM | Potency [3] 89.1 µM | Potency [4] 100 µM

Cc1cc(NS(=O)(=O)c2ccc(NC(=O)COc3c(C)cc(Br)cc3C)cc2)no1
inactive: Potency [1] | Potency [2] | Potency [3] | Potency [4] | Potency [5] | Potency [6] | Potency [7]
